Compounds with a hit are over-represented: about 9.5% of the library has one in this group of screens.
Tau ThT inhib: qHTS for Inhibitors of Tau Fibril Formation, Thioflavin T Binding. Microtubule-associated protein tau (Homo sapiens), P10636. recombinant tau K18 P301L, heparin-induced fibrillization, ThT fluorescence. Potency, µM (titrated, usually from 57.4 µM), inactives show at the top dose activity, negative = inhibition, hits mostly inhibitors. hit rate 2.1% among 270,000. AID 1460, 2008; note: nearly all actives have a fitted effect of over 55% in size
Target sequence (P10636 561-689 P618L limits assumed): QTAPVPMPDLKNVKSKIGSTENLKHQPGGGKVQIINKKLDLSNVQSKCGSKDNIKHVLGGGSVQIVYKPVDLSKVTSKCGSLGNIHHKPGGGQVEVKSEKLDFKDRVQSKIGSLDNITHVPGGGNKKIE
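Heparin-induced fibrillization of the P301L-mutant K18 repeat-domain fragment of human tau was followed by ThT binding in quantitative high-throughput format.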
Tau fluor cs: Counterscreen qHTS for Inhibitors of Tau Fibril Formation, Fluorescence Polarization | hit rate 0.93% among 280,000 | AID 1463, 2008 | tau K18 P301L Alexa594 fluorescence, heparin fibrillization | Potency, µM (doses to about 57.7 µM), for inactives: top-dose activity change, negative = decrease; note: nearly all actives have a fitted effect of over 55% in size
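Human K18 P301L tau (15 uM unlabeled plus 0.24 uM Alexa 594-labeled, final) in 100 mM sodium acetate pH 7 was mixed with compound and 20 uM heparin and incubated 6 hr at 37 C.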
HPGD inh: qHTS Assay for Inhibitors of HPGD (15-Hydroxyprostaglandin Dehydrogenase); 15-hydroxyprostaglandin dehydrogenase [NAD(+)] (Homo sapiens), P15428; purified HPGD, NADH fluorescence kinetic, PGE2 substrate; Potency, µM, for inactives: top-dose activity change, negative = inhibition, usual class: inhibitors; hit rate 4.3% among 150,000; AID 894, 2007; active = well fitted inhibition curve with a large enough effect, not every such curve was filed as active; inconclusive = small, poorly fitted or top-dose-only effect, or another doubt; inactive = no such curve, though single readings can be large or run the other way
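NADH formation kinetics: reaction with 30 uM PGE2 and 1 mM NAD+ (final), 20 nM enzyme, Tris-HCl pH 8 with Tween 20, after 15 min compound preincubation at room temperature. Fluorescence change, last versus first of five reads.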
NPSR antag: qHTS Assay for Antagonists of the Neuropeptide S Receptor: cAMP Signal Transduction; CHO-NPSR cells, cAMP TR-FRET, antagonist mode; Potency, µM (series often up to 38.3 µM), for inactives: top-dose activity change, negative = inhibition, usual class: inhibitors; hit rate 1% among 220,000; note: nearly all actives have a fitted effect of over 50% in size
Tau FP inhib: qHTS for Inhibitors of Tau Fibril Formation, Fluorescence Polarization; Microtubule-associated protein tau (Homo sapiens), P10636; K18 P301L tau heparin fibrillization, Alexa594 FP, 6 h; Potency, µM (titrated, usually from 57.7 µM), for the others: at the top dose activity, negative = inhibition, actives largely listed as inhibitors; hit rate 0.39% among 280,000; AID 1468, 2008; note: nearly all actives have a fitted effect of over 55% in size
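Heparin (20 uM) drove fibril formation of recombinant tau K18 P301L, 15 uM unlabeled with 0.24 uM Alexa 594 label, for 6 hr at 37 C in 100 mM sodium acetate pH 7. Fluorescence polarization (555/632 nm) read 1 hr after 30 uM ThT.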
ALDH1A1 inh: qHTS Assay for Inhibitors of Aldehyde Dehydrogenase 1 (ALDH1A1). Potency, µM (doses to about 75.3 µM), for inactives: at the top dose activity, negative = inhibition, most hits filed as inhibitors. hit rate 7.3% among 220,000. Purified ALDH1A1, NADH fluorescence, propionaldehyde substrate; active = well fitted inhibition curve with a large enough effect, not every such curve was filed as active; inconclusive = small, poorly fitted or top-dose-only effect, or another doubt; inactive = no such curve, though single readings can be large or run the other way;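 note: plate controls were no enzyme wells and a reference inhibitor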
Target sequence (P00352 whole entry, looked up): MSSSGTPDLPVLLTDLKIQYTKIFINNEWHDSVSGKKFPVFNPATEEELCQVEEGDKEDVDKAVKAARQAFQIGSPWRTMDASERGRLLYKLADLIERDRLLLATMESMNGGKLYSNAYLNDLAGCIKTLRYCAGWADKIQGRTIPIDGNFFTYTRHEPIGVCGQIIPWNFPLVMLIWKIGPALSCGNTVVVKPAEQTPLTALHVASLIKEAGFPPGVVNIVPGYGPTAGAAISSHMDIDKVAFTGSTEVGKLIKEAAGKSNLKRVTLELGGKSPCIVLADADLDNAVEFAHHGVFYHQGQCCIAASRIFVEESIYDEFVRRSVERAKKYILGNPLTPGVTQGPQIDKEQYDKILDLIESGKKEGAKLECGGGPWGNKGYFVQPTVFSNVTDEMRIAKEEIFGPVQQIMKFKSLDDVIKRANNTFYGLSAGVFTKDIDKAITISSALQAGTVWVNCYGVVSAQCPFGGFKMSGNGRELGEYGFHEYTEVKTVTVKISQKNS
* marks the source's active call; other numbers are inactive results; u = inconclusive; x = no result shown; [ ] = remark or other dose. Unless noted, calls come from the whole dose curve; as a rule, active = well fitted curve in the direction sought with a large enough effect; inconclusive = small, poorly fitted or top-dose-only effect, or another doubt; inactive = no such curve, though single readings can be large; an effect the other way counts as inactive or inconclusive. Unless noted, % is set by controls: 0 for no effect and ±100 for the full control effect; potency is the fitted concentration of half-maximal effect.

SMILES	Tau ThT inhib	Tau fluor cs	HPGD inh	NPSR antag	Tau FP inhib	ALDH1A1 inh
COc1cc2c(=O)n(Cc3ccco3)c(=O)n(CC(=O)c3cccc(Br)c3)c2cc1OC	4%	-23%	-6%	-4%[46.1 µM]	-12%	1.1µM*
COc1ccccc1-c1cncnc1NCc1cccs1	x	x	x	x	x	14%
Oc1oc(-c2ccco2)nc1C=Nc1ccccc1	u	-11%	-1%	-23%[46.1 µM]	5%	22µM*
CC1CCc2nc(NC(=O)CN3CCN(Cc4ccc5c(c4)OCO5)CC3)sc2C1 (stereo not drawn)	u	-6%	-18%	-5%[46.1 µM]	3%	14µM*
Cc1ccc(NC(=O)CSCC(=O)N2c3ccccc3CCc3ccccc32)cc1	-5%	-19%	-12%	u	9%	3.2µM*
Cc1c(N2C(=O)/C(=C\C3CC=CCC3)SC2=S)c(=O)n(-c2ccccc2)n1C (stereo not drawn)	u	-15%	x	-23%	u	1.3µM*
CCOc1ccc(Oc2cc(N)cc([N+](=O)[O-])c2)cc1	u	u	x	-13%	-2%	-4%
CCn1c2ccccc2c2cc(NC(=O)c3ccco3)ccc21	u	25µM*[quencher]	-4%	-12%[46.1 µM]	17%	-5%
COc1ccccc1CCn1c(=O)c(-c2ccccc2)nc2cncnc21	x	x	-3%	x	x	-9%
Cc1cccc(C)c1OCCN1C(=O)NC(C)(c2ccccc2)C1=O (stereo not drawn)	-17%	-26%	x	3%	-6%	5%
Cc1nn(C)cc1/C=N/NC(=O)Cn1nccc1C	7%	0%	-13%	17%	5%	-1%
COc1ccccc1N1C(=O)CSC1=NC(=O)c1ccccc1	-14%	-14%	x	8%	8%	-2%
COc1ccccc1Nc1nn2c(=O)c3ccc(C(=O)NCCC4=CCCCC4)cc3nc2s1	u	-7%	x	x	-5%	x
COc1cccc(CNC(=O)Cn2cc3c(n2)-c2c(oc(C(=O)N4CCOCC4)c2C)CC3)c1	-3%	-4%	x	x	-4%	x
CCOc1ccc(N=C2NC(=O)S/C2=C\c2ccc(N(C)C)cc2)cc1	1.1µM*	u	-11%	-24%[46.1 µM]	8%	-1%
CC(C)(C)c1ccc(-c2nc(O)c(CC(=O)O)s2)cc1	u	-12%	x	-14%	u	x
CCC(Sc1nc(C)cc(C)n1)C(=O)NC1=NN=C(c2ccc(C)cc2)CS1 (stereo not drawn)	32µM*	-17%	-10%	-12%[46.1 µM]	u	-2%
CCOC(=O)C1=C(C)C(c2cccc(Oc3ccccc3)c2)NC(=S)N1 (stereo not drawn)	-13%	-15%	-10%	-44%	4%	0.56µM*
O=C(CSc1nnnn1C1CCCCC1)N1CCCC1	5%	3%	x	-7%[46.1 µM]	-4%	u
Cc1ccc(NS(=O)(=O)c2ccc(NC(=O)C3CCCO3)cc2)cc1 (stereo not drawn)	-2%	2%	-29%	-6%[46.1 µM]	-3%	22µM*
O=C(NNC(=S)Nc1ccc(Cl)cc1)c1cccs1	u	-21%	x	15%	4%	11µM*
Cc1cc(NC(=O)CSc2nnnn2-c2ccc(C)c(C)c2)no1	0%	-2%	x	-4%	-6%	u
COc1cc(NC(=O)CCn2c(-c3ccccc3)cc(C(C)=O)c2C)cc(OC)c1	-4%	-30%	x	x	-9%	x
COc1ccc(S(=O)(=O)N(CC(=O)Nc2ccc(S(=O)(=O)N3CCOCC3)cc2)c2ccccc2)cc1	2%	u	3.5µM*	-3%	-11%	u
CCOc1ccc(Br)cc1S(=O)(=O)Nc1ccc(C(=O)Nc2ccccc2OC)cc1	15%	-20%	-29%	-33%	u	16µM*
SMILES	Tau ThT inhib	Tau fluor cs	HPGD inh	NPSR antag	Tau FP inhib	ALDH1A1 inh
COc1ccc2c(c1)C(=O)N(c1ccccc1OC)C(=O)C2	-12%	-8%	8.9µM*	-9%[46.1 µM]	-4%	18µM*
CC(C)C[C@H](NC(=O)c1[nH]cnc1C(=O)Nc1ccc(CNC(=O)OC(C)(C)C)cc1)C(=O)OCc1ccccc1	12%	u	x	u	10µM*	x
CCc1nc(OCc2ccco2)c2sc3nc4c(cc3c2n1)COC(C)(C)C4	u	-4%	-24%	u	-10%	u
Cc1ccc(-c2nc3ccc(C(=O)O)cc3nc2-c2ccc(C)cc2)cc1	u	-8%	u	-17%[46.1 µM]	-2%	u
O=C(NCc1ccccc1)c1cc(Sc2cccc(Cl)c2)nc2ccccc12	-5%	-17%	x	x	-14%	x
O=C(NN=C1CCCCCCC1)c1ccc2ccccc2n1	u	7%	x	-17%	5%	1.6µM*
Cc1cc(C)c(NC(=O)CSc2nc(=O)[nH]c3c2CCCC3)c(C)c1	-3%	-3%	x	x	-10%	x
Cc1ccccc1-c1nc(S(=O)(=O)c2ccc(Br)cc2)c(NCc2cccnc2)o1	-12%	-30%	-17%	-20%[46.1 µM]	-1%	u
Cc1nn2c(=O)cc(CN(C)c3ccccc3)nc2s1	-1%	-4%	x	x	1%	x
CC(C)Oc1ccc(C(=O)NC(=S)Nc2ccc(CN3CCOCC3)cc2)cc1	-4%	-3%	-11%	6%	2%	7.1µM*
COC(=O)N1CCC2(CC1)CN(C(=O)Nc1ccc(OC)cc1)C2	x	x	-2%	x	x	3%
CCN(CC)S(=O)(=O)c1ccc(C(=O)NCCSc2c(-c3ccccc3)[nH]c3ccccc23)cc1	-10%	4.5µM*[quencher]	x	x	-8%	x
CC(C)CN(C)Cc1c(C(=O)N2CCc3ccccc3C2)nc2ccc(Cl)cn12	-13%	-9%	x	u	8%	7.9µM*
Cc1ccc(S(=O)(=O)N2CCN(C(=O)CN3CCc4ccccc4C3)CC2)cc1	-7%	3%	-6%	-4%[46.1 µM]	-1%	14µM*
COC(=O)N1C(C)=Cc2ccccc2C1CC(C)=O (stereo not drawn)	-7%	-4%	-2%	x	-5%	0%
CN(C)c1ccc(C=C2C(=O)OC(C)(C(C)(C)C)OC2=O)cc1 (stereo not drawn)	-10%	-6%	10µM*	0%[46.1 µM]	-10%	0.4µM*

From PubChem BioAssay
